Several values for one entry are separate records, joined by “and”; a condition that tells them apart may be missing. Identical values can stand only once. Inconclusive results are not listed. Activity calls are given as the source filed them. Unless noted, calls follow the shape of the full dose curve.
Columns and labels:
[1] = Nuclear factor erythroid 2-related factor 2/antioxidant responsive element (Nrf2/ARE) small molecule agonists: qHTS cell viability counter screen in human keratinocytes (AID 1919968; active = well fitted curve in the direction sought with a large enough effect in the repeat runs; an effect the other way counts as inactive or inconclusive; also: nearly all actives have a fitted effect of over 55% in size); conditions: KeratinoSens HaCaT ARE cells viability, CellTiter-Fluor, 24 h; series mostly up to 92.4 µM
How it was run: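 After a 5 h attachment period, ARE-reporter keratinocytes were dosed with compounds in DMSO and then cultured 23 h at 37 C. Cell viability came from CellTiter-Fluor signal read after a further 1 h.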

[2] = Nuclear factor erythroid 2-related factor 2/antioxidant responsive element (Nrf2/ARE) small molecule agonists: luciferase reporter gene qHTS assay in human keratinocytes (AID 1919969); conditions: KeratinoSens HaCaT ARE-luciferase, luminescence, 24 h; series mostly up to 92.4 µM; also: nearly all actives have a fitted effect of over 35% in size; also: potency is read from the fitted curve at half-maximal effect
[3] = target: Gonadotropin-releasing hormone receptor (Homo sapiens) (UniProt P30968); assay: Human gonadotropin-releasing hormone receptor (GnRHR) small molecule agonists, calcium flux assay in GnRHR-HEK293 cells (AID 1920063); conditions: calcium flux fluorescence, agonist mode; series mostly up to 57.6 µM; also: nearly all actives have a fitted effect of over 35% in size
Sequence of Gonadotropin-releasing hormone receptor (Homo sapiens) (P30968 whole entry, looked up): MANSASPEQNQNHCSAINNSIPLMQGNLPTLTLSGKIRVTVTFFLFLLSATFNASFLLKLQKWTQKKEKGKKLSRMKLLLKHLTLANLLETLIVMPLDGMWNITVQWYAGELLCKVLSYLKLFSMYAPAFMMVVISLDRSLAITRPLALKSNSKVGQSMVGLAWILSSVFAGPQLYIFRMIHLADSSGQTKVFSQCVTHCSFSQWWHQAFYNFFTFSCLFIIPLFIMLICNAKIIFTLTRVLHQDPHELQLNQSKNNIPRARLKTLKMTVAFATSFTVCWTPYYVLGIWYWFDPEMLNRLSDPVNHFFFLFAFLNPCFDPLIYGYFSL
How it was run: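 We seeded human GnRHR-expressing HEK293 cells for 18 hours, loaded them with calcium dye for an hour at 37 C, added test compounds, and recorded fluorescence intensity kinetically for three minutes.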

[4] = target: KiSS-1 receptor (Homo sapiens) (UniProt Q969F8); assay: Human kisspeptin (KISS1R) small molecule agonists, calcium flux assay in KISS1R-HEK293 cells (AID 1920064; active = well fitted curve in the direction sought with a large enough effect in the repeat runs; an effect the other way counts as inactive or inconclusive); conditions: KISS1R-HEK293, calcium flux fluorescence, agonist; series mostly up to 76.8 µM
Sequence of KiSS-1 receptor (Homo sapiens) (Q969F8 whole entry, looked up): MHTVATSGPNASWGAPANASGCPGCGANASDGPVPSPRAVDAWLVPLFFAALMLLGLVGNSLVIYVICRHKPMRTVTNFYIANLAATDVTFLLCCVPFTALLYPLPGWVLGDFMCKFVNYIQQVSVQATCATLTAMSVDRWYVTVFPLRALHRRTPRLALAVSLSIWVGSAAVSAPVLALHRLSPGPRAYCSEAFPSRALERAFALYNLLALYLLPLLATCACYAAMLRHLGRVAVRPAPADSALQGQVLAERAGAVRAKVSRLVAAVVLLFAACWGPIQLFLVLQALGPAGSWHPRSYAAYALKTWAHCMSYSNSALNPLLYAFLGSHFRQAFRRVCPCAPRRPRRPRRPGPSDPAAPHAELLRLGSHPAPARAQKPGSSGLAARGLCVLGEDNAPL
How it was run: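 Kinetic calcium assay, 1 s sampling over 3 min at Ex/Em 480/540, in HEK293 cells engineered with human KISS1R; compounds delivered in DMSO after 1 h dye loading.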

[5] = G protein-coupled receptor (GPCR) small molecule agonists, calcium flux assay: HEK293 wild type cell line counter screen (AID 1920065); conditions: HEK293 WT calcium flux, fluorescence, agonist mode; series mostly up to 57.6 µM
How it was run: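 Calcium-sensitive dye, loaded 1 h at 37 C into cells cultured 18 h, reports compound-evoked calcium release as fluorescence (Ex/Em 480/540), measured over 3 min. Agonist mode; 15-point titrations, triplicate.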

[6] = p53 small molecule agonists, cell-based qHTS assay with human liver microsomes (AID 1963577); conditions: HCT-116 p53RE-bla with human liver microsomes, ratio, 16 h; series mostly up to 66 µM
How it was run: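 p53RE-bla cells, 4,000/well, compound added after 5 h, with human liver microsomes 0.5 mg/mL and NADPH 0.5 mg/mL final; 16 h at 37 C, then LiveBLAzer 2 h RT, fluorescence.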

[7] = p53 small molecule agonists, cell-based qHTS assay with rat liver microsomes (AID 1963578); conditions: HCT-116 p53RE-bla, beta-lactamase ratio, 16 h; series mostly up to 66 µM
How it was run: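 p53RE-bla cells, 4,000/well, pre-incubated 5 h, then given compounds plus rat liver microsomes (0.5 mg/mL final) and NADPH (0.5 mg/mL final). Incubation 16 h at 37 C; beta-lactamase reporter read by LiveBLAzer fluorescence after 2 h at room temperature.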

[8] = p53 small molecule agonists, cell-based qHTS assay with human liver microsomes: qHTS cell viability counter screen (AID 1963579); conditions: p53RE-bla HCT-116 viability, ATP luminescence, 16 h, HLM; series mostly up to 66 µM; also: nearly all actives have a fitted effect of over 45% in size
How it was run: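 p53RE-bla cells, 4,000/well, dosed 5 hours after plating, with human liver microsomes (0.5 mg/mL final) plus NADPH (0.5 mg/mL final), 16 hours at 37 C. Viability read as CellTiter-Glo luminescence after 30 min at room temperature.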

[9] = p53 small molecule agonists, cell-based qHTS assay with rat liver microsomes: qHTS cell viability counter screen (AID 1963580); conditions: p53RE-bla HCT-116 + rat microsomes, ATP viability, 16 h; series mostly up to 66 µM; also: nearly all actives have a fitted effect of over 45% in size
How it was run: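 Viability is assessed in parallel with the p53 reporter read: HCT-116 p53RE-bla cells receive compounds plus rat microsomes and NADPH (0.5 mg/mL final apiece), incubate 16 h at 37 C, and then CellTiter-Glo luminescence is recorded.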

[10] = p53 small molecule agonists, cell-based qHTS assay: qHTS cell viability counter screen (AID 1963581); conditions: p53RE-bla HCT-116 viability, ATP luminescence, 16 h; series mostly up to 66 µM; also: nearly all actives have a fitted effect of over 45% in size
How it was run: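 Following 5 h attachment, HCT-116 p53RE-bla cells took up compound for 16 h at 37 C; the reporter was read with B/G FRET substrate (2 h RT), and viability then via CellTiter-Glo ATP luminescence.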

[11] = p53 small molecule agonists, cell-based qHTS assay (AID 1963582; active = well fitted activation curve with a large enough effect in the signal ratio in the repeat runs, not every such curve was filed as active; the % refers to the signal ratio); conditions: HCT-116 p53RE-bla reporter, beta-lactamase FRET ratio, 16 h; series mostly up to 66 µM
How it was run: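 In this cell-based concentration-response screen, a p53 response element drives beta-lactamase; cells received DMSO-borne compounds after 5 h culture and were incubated a further 16 h before FRET substrate development.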

[12] = cAMP Responsive Elements (CRE) small molecule agonists, cell-based qHTS assay (AID 1963590); conditions: CRE-bla HEK293T, beta-lactamase FRET ratio, 3 h; series mostly up to 92.4 µM
How it was run: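 A CRE-responsive beta-lactamase reporter in HEK 293T cells was used. Treatment ran 3 h at 37 C; detection used LiveBLAzer B/G FRET substrate for 2 h at room temperature.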

[13] = cAMP Responsive Elements (CRE) small molecule antagonists, cell-based qHTS assay (AID 1963591; active = well fitted inhibition curve with a large enough effect in the signal ratio in the repeat runs, not every such curve was filed as active; the % refers to the signal ratio; also: potency is read from the fitted curve at half-maximal effect); conditions: CRE-bla HEK293T, beta-lactamase FRET ratio; series mostly up to 92.4 µM
How it was run: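 HEK293T cells carrying a CRE-driven beta-lactamase reporter receive compound and NKH477 (0.25 uM final) for 3 h. Fluorescence from LiveBLAzer B/G FRET substrate is read after 2 h at room temperature.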

[14] = target: Beta-2 adrenergic receptor (Homo sapiens) (UniProt P07550); assay: Adrenergic beta2 receptor (ADRB2) small molecule antagonists, cell-based qHTS assay (AID 1963592); conditions: CHO-ADRB2 cells, isoproterenol-stimulated cAMP HTRF ratio, 0.5 h; series mostly up to 92.4 µM; also: nearly all actives have a fitted effect of over 50% in size
Sequence of Beta-2 adrenergic receptor (Homo sapiens) (P07550 whole entry, looked up): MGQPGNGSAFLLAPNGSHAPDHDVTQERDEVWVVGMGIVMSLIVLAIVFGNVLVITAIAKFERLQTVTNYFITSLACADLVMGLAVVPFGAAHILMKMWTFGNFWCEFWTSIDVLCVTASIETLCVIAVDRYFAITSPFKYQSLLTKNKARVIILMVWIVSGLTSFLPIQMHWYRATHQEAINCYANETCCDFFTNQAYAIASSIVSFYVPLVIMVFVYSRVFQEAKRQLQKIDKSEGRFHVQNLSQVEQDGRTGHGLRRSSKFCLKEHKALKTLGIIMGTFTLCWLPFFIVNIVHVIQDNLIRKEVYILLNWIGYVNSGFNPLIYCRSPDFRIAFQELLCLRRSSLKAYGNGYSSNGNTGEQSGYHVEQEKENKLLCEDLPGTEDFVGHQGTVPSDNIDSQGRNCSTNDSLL
How it was run: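 Cells (CHO, stable ADRB2 overexpression) incubated 18-20hr at 37C; compounds added from DMSO; agonist mix (1nM isoproterenol, 100uM IBMX, 25uM Ro-20-1724) added; 0.5hr RT; d2-cAMP and anti-cAMP-cryptate added; 1hr RT; 665/615 nm read.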

[15] = target: Beta-2 adrenergic receptor (Homo sapiens) (UniProt P07550); assay: Adrenergic beta2 receptor (ADRB2) small molecule agonists, cell-based qHTS assay (AID 1963593); conditions: CHO-ADRB2 cells, cAMP HTRF, 30 min; series mostly up to 92.4 µM;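 also: CHO cells stably overexpressing human ADRB2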
How it was run: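 CHO cells stably over-expressing ADRB2 were plated overnight at 37C, then dosed with compounds plus a stimulation mix containing 100uM IBMX and 25uM Ro-20-1724 for 0.5hr at room temperature. cAMP was measured by HTRF competition, 1hr.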

[16] = target: D(2) dopamine receptor (Homo sapiens) (UniProt P14416); assay: Dopamine D2 receptor (DRD2) small molecule agonists, cell-based qHTS assay (AID 1963594); conditions: HEK293-DRD2 cAMP HTRF, agonist mode, 30 min; series mostly up to 92.4 µM; also: nearly all actives have a fitted effect of over 35% in size
Sequence of D(2) dopamine receptor (Homo sapiens) (P14416 whole entry, looked up): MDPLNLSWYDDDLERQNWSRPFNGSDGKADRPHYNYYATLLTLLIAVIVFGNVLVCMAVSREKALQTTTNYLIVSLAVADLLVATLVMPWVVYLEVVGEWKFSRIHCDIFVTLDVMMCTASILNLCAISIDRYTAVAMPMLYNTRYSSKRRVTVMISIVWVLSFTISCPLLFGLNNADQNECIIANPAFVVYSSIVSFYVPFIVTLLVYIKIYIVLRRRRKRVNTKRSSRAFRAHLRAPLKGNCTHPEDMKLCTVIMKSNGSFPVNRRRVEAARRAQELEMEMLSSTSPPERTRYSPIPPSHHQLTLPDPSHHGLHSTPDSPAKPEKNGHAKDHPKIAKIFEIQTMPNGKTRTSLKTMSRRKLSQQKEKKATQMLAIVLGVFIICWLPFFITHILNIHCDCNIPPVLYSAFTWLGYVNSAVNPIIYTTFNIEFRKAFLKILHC
How it was run: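 HEK293 cells stably expressing human DRD2, pre-treated with PDE inhibitor Ro20-1724 (0.1 mM final) and compound 10 min at room temperature, then stimulated with NKH477 (200nM […]) for 30 min. cAMP read by HTRF (665/620 nm).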

[17] = target: D(2) dopamine receptor (Homo sapiens) (UniProt P14416); assay: Dopamine D2 receptor (DRD2) small molecule antagonists, cell-based qHTS assay (AID 1963595; active = well fitted inhibition curve with a large enough effect in the signal ratio in the repeat runs, with a control signal flat; the % refers to the signal ratio); conditions: HEK293-DRD2 cAMP HTRF antagonist mode; series mostly up to 92.4 µM
How it was run: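 Antagonist mode in DRD2-HEK293 cells: after compound addition with 0.1 mM Ro20-1724, cells received quinpirole (12 nM) and NKH477 (200 nM) for 30 min at room temperature; HTRF cAMP read after 1 h detection.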

[18] = target: 5-hydroxytryptamine receptor 2A (Homo sapiens) (UniProt P28223); assay: 5-hydroxytryptamine receptor 2A (HTR2A) small molecule agonists, cell-based qHTS assay (AID 1963587); conditions: HTR2A-CHO cells, calcium flux fluorescence, agonist mode; series mostly up to 76.8 µM; also: nearly all actives have a fitted effect of over 30% in size
Sequence of 5-hydroxytryptamine receptor 2A (Homo sapiens) (P28223 whole entry, looked up): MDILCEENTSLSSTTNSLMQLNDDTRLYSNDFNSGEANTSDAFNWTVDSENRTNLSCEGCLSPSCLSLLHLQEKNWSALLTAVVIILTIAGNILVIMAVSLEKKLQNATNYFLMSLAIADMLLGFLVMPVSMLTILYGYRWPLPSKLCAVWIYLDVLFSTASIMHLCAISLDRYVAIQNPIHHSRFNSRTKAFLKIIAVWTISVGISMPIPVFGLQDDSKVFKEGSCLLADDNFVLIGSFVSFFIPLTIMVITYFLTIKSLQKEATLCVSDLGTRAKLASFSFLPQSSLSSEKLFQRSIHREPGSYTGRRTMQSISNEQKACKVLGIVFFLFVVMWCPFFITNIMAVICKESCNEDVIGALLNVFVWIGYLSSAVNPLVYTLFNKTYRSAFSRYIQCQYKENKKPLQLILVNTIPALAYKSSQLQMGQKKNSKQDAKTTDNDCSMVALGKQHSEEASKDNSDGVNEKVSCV
How it was run: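 CHO cells stably expressing human HTR2A, plated 18 h, loaded with calcium dye 1 h at 37 C. Agonist mode: compounds added and intracellular calcium fluorescence recorded kinetically for 2 min at 1 sec intervals.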

[19] = target: Muscarinic acetylcholine receptor M1 (Homo sapiens) (UniProt P11229); assay: Cholinergic receptor muscarinic 1 (CHRM1) small molecule agonists, cell-based qHTS assay (AID 1963589); conditions: CHRM1-CHO cells, agonist mode, calcium flux fluorescence; series mostly up to 76.8 µM; also: nearly all actives have a fitted effect of over 35% in size
Sequence of Muscarinic acetylcholine receptor M1 (Homo sapiens) (P11229 whole entry, looked up): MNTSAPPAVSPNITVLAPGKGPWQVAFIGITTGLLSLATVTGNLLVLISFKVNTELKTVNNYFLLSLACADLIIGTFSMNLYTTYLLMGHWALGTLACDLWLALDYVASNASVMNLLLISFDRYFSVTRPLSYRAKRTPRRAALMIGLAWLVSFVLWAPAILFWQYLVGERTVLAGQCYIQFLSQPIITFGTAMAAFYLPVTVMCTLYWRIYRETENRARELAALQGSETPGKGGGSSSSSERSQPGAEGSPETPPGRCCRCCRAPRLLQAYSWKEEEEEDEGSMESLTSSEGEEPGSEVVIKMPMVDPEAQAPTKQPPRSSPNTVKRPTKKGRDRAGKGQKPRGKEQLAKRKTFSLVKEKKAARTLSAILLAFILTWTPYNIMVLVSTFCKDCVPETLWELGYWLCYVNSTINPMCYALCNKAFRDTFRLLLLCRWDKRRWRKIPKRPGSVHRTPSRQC
How it was run: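 Measures agonist-induced intracellular calcium rise. Stable human CHRM1 CHO line, 1 h dye load at 37 C, compounds from DMSO, kinetic fluorescence read.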

[20] = target: 5-hydroxytryptamine receptor 2A (Homo sapiens) (UniProt P28223); assay: 5-hydroxytryptamine receptor 2A (HTR2A) small molecule antagonists, cell-based qHTS assay (AID 1963586); conditions: HTR2A-CHO cells, DOI-induced calcium flux, fluorescence; series mostly up to 61.5 µM; also: nearly all actives have a fitted effect of over 45% in size
How it was run: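 Antagonist-mode intracellular calcium assay: DOI (4 nM) added after 5 min compound pre-incubation at room temperature to dye-loaded HTR2A-CHO cells. Fluorescence followed for 3 min, sampled every second.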

Measured: Potency

CN/C(=C\[N+](=O)[O-])NCCSCc1csc(CN(C)C)n1
not listed: [18] | [19] | [20]
inactive: all other assays above

CCOC(=O)C(C)(C)Oc1ccc(Cl)cc1
not listed: [18] | [19] | [20]
inactive: all other assays above

NS(=O)(=O)c1cc2c(cc1Cl)NCNS2(=O)=O
not listed: [18] | [19] | [20]
inactive: all other assays above

CCCC(C)=O
not listed: [12] | [13] | [19] | [20]
inactive: all other assays above

Cc1cc(C)c(O)c(C)c1
not listed: [20]
inactive: all other assays above

C/C=C/C(=O)N(CC)c1ccccc1C
not listed: [12] | [13] | [15] | [18] | [19] | [20]
inactive: all other assays above

O=C1O[C@H](CO)[C@@H](O)[C@H](O)[C@H]1O
not listed: [10]
inactive: all other assays above

O=C(c1ccccc1)c1ccc(O)c(O)c1O
not listed: [11]
inactive: all other assays above

COC(=O)c1ccc(C=O)cc1
not listed: [11] | [19]
inactive: all other assays above

NC(=O)NO
not listed: [12] | [18] | [19] | [20]
inactive: all other assays above

Nc1ncn([C@@H]2O[C@H](CO)[C@@H](O)[C@H]2O)c(=O)n1
active: [2] 30.6 µM and 7.5 µM | [13] 40.3 µM
not listed: [11] | [15] | [18] | [19] | [20]
inactive: all other assays above

COCc1c(C(C)C)nc(C(C)C)c(/C=C/[C@@H](O)C[C@@H](O)CC(=O)O)c1-c1ccc(F)cc1
not listed: [11] | [12] | [13] | [18] | [19] | [20]
inactive: all other assays above

CC(=O)Nc1cccc(O)c1
not listed: [15] | [18] | [19] | [20]
inactive: all other assays above

C=CCc1ccc(O)c(OC)c1
not listed: [13] | [18] | [19] | [20]
inactive: all other assays above

CC(C)(C)NC(=O)[C@H]1CC[C@H]2[C@@H]3CC[C@H]4NC(=O)C=C[C@]4(C)[C@H]3CC[C@]12C
not listed: [12] | [13] | [18] | [19] | [20]
inactive: all other assays above

Source: PubChem BioAssay (Tox21)
